# Test results taken from PubChem BioAssay.
# This is one part of the list. Unmarked numbers belong to inactive results. Active and inactive are the calls of the source.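 How the source made its calls, unless noted: active means mean inhibition above about 50% in the one-dose retest (limit read from the data); inactive means the rest.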
# Tests used:
# [1] = molecular target: Sentrin-specific protease 8 (Homo sapiens) (UniProt Q96LD8); experiment: human SENP8 peptidase blockers, hit retest – biochemical, luminescence, single concentration, confirmation (AID 488912;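 active means mean inhibition across replicates above about 50%, limit read from the data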); settings: Recombinant SENP8, Z-RLRGG-aminoluciferin luminescence, 60 min; at 12.5 µM; stronger effect = higher value
# Chain of Sentrin-specific protease 8 (Homo sapiens) (Q96LD8 whole entry, looked up, the tested form may be a part): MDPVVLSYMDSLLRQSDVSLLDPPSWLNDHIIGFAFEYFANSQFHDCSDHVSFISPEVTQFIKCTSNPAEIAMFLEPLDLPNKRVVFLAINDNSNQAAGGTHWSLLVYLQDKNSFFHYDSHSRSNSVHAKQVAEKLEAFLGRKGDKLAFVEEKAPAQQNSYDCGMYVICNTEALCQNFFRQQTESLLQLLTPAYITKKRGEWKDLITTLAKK
# [2] = molecular target: Sentrin-specific protease 6 (Homo sapiens) (UniProt Q9GZR1); experiment: inhibition of human SENP6 catalytic domain – biochemical, luminescence, single concentration, confirmation (AID 488915); settings: recombinant SENP6, Z-RLRGG-aminoluciferin luminescence; at 12.5 µM; stronger effect = higher value
# Chain of Sentrin-specific protease 6 (Homo sapiens) (Q9GZR1 628-1112 limits assumed): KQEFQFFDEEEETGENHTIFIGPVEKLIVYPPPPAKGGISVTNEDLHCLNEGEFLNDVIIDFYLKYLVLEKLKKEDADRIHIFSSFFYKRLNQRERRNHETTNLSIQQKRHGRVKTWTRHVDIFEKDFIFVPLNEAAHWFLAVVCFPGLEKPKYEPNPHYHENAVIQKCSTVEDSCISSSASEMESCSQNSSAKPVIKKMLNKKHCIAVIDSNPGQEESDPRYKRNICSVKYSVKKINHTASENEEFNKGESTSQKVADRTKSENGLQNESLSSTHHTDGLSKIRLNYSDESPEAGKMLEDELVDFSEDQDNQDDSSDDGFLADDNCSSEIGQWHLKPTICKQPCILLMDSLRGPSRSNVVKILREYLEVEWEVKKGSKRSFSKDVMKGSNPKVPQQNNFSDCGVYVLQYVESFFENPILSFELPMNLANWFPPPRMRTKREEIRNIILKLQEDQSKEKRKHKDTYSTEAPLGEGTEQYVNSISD
# [3] = molecular target: Sentrin-specific protease 7 (Homo sapiens) (UniProt Q9BQF6); experiment: human SENP7 peptidase blockers, hit retest – biochemical, luminescence, single concentration, confirmation (AID 488917); settings: recombinant SENP7, Z-RLRGG-aminoluciferin luminescence, 40 min; at 12.5 µM; stronger effect = higher value
# Chain of Sentrin-specific protease 7 (Homo sapiens) (Q9BQF6 706-1050 limits assumed): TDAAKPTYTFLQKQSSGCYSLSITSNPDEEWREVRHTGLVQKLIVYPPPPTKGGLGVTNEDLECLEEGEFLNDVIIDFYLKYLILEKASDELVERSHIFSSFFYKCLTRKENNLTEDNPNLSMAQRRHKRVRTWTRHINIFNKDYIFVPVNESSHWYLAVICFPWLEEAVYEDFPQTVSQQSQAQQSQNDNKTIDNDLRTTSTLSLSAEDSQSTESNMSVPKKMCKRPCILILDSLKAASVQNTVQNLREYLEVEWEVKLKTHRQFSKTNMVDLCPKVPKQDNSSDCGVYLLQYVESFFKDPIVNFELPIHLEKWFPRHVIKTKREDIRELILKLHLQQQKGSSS
# [4] = molecular target: Caspase-3 (Homo sapiens) (UniProt P42574); experiment: human caspase-3 activity blockade, out-of-family – biochemical, single concentration, selectivity assay for SENP inhibitor project, confirmation (AID 488918;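 active means mean inhibition above about 50%, limit read from the data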;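 further: plate controls were enzyme with DMSO for no effect and wells without caspase-3 for full effect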); settings: purified caspase-3, Z-DEVD-aminoluciferin luminescence, 60 min; at 12.5 µM; stronger effect = higher value
# Chain of Caspase-3 (Homo sapiens) (P42574 28-227 limits assumed): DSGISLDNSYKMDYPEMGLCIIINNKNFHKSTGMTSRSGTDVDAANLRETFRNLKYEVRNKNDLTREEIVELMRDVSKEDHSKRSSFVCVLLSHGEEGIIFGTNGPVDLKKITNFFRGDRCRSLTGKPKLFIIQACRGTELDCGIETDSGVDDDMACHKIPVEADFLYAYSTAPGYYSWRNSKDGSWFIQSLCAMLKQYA
# [5] = Ultra-Glo luciferase signal interference – biochemical, single concentration, SENP8 reaction pre-completed, artefact control for SENP inhibitor project, confirmation (AID 488919;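 active means mean inhibition above about 50% when retested at one dose, limit read from the data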;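 further: plate controls were DMSO wells with completed reaction for no effect and substrate without enzyme for full effect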); settings: Pre-incubated SENP8/Z-RLRGG-aminoluciferin, luciferase luminescence interference; at 12.5 µM; stronger effect = higher value
SMILES,inhibition [1],inhibition [2],inhibition [3],inhibition [4],inhibition [5]
Oc1cccc2ccc(/C=C/c3ccc(Br)s3)nc12,31.2%,63.9% (active),52.2% (active),59.9% (active),9.6%
COCCN(CCOC)c1nc(N)c2c(N)nc3c(c2c1C#N)CC(=O)N3Cc1ccc(Cl)cc1,-5.5%,-0.6%,5.3%,3.6%,-3.7%
O=C(COc1ccc2oc3c(c2c1)CCCC3)Nc1ccccn1,4.9%,12.8%,11.9%,24.7%,4.6%
COc1ccc2nc(Nc3nc4cc5c(cc4s3)OCCO5)sc2c1,20.4%,63% (active),71.6% (active),31.8%,24.3%
COc1ccc(C(=O)Nc2ccc3c(c2)OCO3)cc1OC,8.9%,77.3% (active),93.5% (active),91.3% (active),77.4% (active)
Cc1ccc(NC(=O)c2sccc2C)cc1[N+](=O)[O-],78% (active),77.5% (active),95.7% (active),81% (active),82.6% (active)
Cc1cccc(OCC(=O)Nc2ccccc2F)c1,20.8%,30.1%,72.8% (active),62.7% (active),35.2%
CCc1noc(C)c1C(=O)Nc1nc2ccc(OC)cc2s1,45.2%,42.8%,78.3% (active),58.3% (active),19.6%
CN1C(=O)/C(=C\c2cc(Br)cs2)c2ccccc21,27.2%,42.4%,23%,18%,12.1%
Cc1cc(C(=O)Nc2nnc(C3CC3)s2)c(C)s1,63.4% (active),80.8% (active),94.1% (active),83.7% (active),16.4%
CCOC(=O)/C(C#N)=C/c1ccc(N2CCCCC2)cc1,25.6%,34.1%,65% (active),30.2%,10.6%
COc1ccc(-n2ncc3c(SCC(=O)NNC(C)=O)ncnc32)cc1,11.5%,48.8%,11.2%,51.3% (active),5.9%
O=c1[nH]c(CCl)nc2cc(-c3ccc(Cl)cc3)sc12,25.3%,45.5%,19.6%,28.2%,9.5%
Cc1cccc(NC(=O)c2ccc3ccccc3n2)n1,76.6% (active),76.1% (active),93.6% (active),65.2% (active),51.2% (active)
CC(=O)Nc1ccc(/C=N/NC(=O)c2cccs2)cc1,31.2%,34%,78.5% (active),82.4% (active),58.1% (active)
COc1ccc(C(=O)Nc2ccc(F)cc2F)cc1,-4.2%,60.2% (active),87.6% (active),87.1% (active),67.9% (active)
O=C(Nc1nnc(C2CC2)s1)c1ccccn1,49.3%,49.2%,82.6% (active),83.6% (active),59.4% (active)
Cc1cc(C(=O)N/N=C/c2ccc(N3CCOCC3)cc2)c(C)o1,86.9% (active),86.6% (active),98.6% (active),95.4% (active),49.9%
Cc1ccc(F)c(NC(=O)CCc2ccccc2)c1,36.4%,30.4%,68.6% (active),60.7% (active),44.8%
Fc1ccc2nc(N3CCCCC3)sc2c1,7.7%,78.8% (active),97.3% (active),80.5% (active),18.4%
Cc1[nH]n(C(N)=S)c(=O)c1N=Nc1ccc(Cl)cc1Cl,81.4% (active),89.8% (active),93.3% (active),85.3% (active),38.9%
O=C(Nc1sc2c(c1C(=O)O)CCC2)c1ccccc1F,94.5% (active),96.2% (active),102% (active),96.3% (active),94.5% (active)
CCOC(=O)c1sc(NC(=O)c2ccncc2)nc1C,0.5%,74.8% (active),90.8% (active),84.4% (active),20%
O=C(O)/C=C/C(=O)NNc1ccc([N+](=O)[O-])cc1,67.5% (active),65.4% (active),92.5% (active),88.6% (active),79.3% (active)
CCC(=O)Nc1ccc(C(=O)Nc2cccc(OC)c2)cc1,42.4%,39%,71.9% (active),69.1% (active),52.9% (active)
